Structures can show the parent of a compound that is named as a salt.
Key:
Assay in all cases: thermal shift delta Tm vs DMSO control; higher = stronger stabilization (binding)
Conditions in all cases: 12.5 µM; protein concentration 2 µM
[1] = system: LOC_OS01G01410-cb001
How it was run: (§1)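 Compounds dissolved in DMSO were added to purified rice kinase domain constructs, which had been expressed in E. coli, for differential scanning fluorimetry. Each well held 19.5 μl of 2 μM kinase in 100 mM potassium phosphate pH 7.5, 150 mM NaCl, 10% glycerol and 5 × SYPRO Orange. Fluorescence was followed from 25°C to 95°C at a rate of 0.05°C/s. Shifts in Boltzmann-fitted melting temperature are triplicate means relative to DMSO-only protein.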

[2] = system: LOC_OS01G02750-cb003
How it was run: as §1

[3] = system: LOC_OS01G10900-cb004
How it was run: as §1

[4] = system: LOC_OS01G13800-cb001
How it was run: as §1

[5] = system: LOC_OS01G14860-cb001
How it was run: as §1

[6] = system: LOC_OS01G21960-cb002
How it was run: as §1

[7] = system: LOC_OS01G39600-cb002
How it was run: as §1

[8] = system: LOC_OS01G48390-cb002
How it was run: as §1

[9] = system: LOC_OS01G51400-cb002
How it was run: as §1

[10] = system: T1, LOC_OS01G52050-cb004
T1 sequence (whole entry): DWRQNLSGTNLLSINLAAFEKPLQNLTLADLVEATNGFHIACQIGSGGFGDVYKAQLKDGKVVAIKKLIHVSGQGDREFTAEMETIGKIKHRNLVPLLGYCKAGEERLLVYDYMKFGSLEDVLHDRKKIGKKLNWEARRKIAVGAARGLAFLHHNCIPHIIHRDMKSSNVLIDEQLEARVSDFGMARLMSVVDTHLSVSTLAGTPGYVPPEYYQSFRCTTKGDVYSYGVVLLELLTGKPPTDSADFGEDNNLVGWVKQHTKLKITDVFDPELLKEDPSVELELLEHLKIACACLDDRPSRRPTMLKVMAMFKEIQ
How it was run: as §1

[11] = system: LOC_OS01G57100-cb003
How it was run: as §1

[12] = system: LOC_OS01G60330-cb001
How it was run: as §1

[13] = system: LOC_OS01G60700-cb002
How it was run: as §1

[14] = system: LOC_OS01G63280-cb003
How it was run: as §1

[15] = system: LOC_OS01G67340-cb003
How it was run: as §1

[16] = system: LOC_OS01G70970-cb002
How it was run: as §1

[17] = system: LOC_OS02G07810-cb001
How it was run: as §1

[18] = system: LOC_OS02G08530-cb003
How it was run: as §1

[19] = system: LOC_OS02G14120-cb001
How it was run: as §1

[20] = system: LOC_OS02G17970-cb001
How it was run: as §1

| Compound | thermal shift delta Tm [1] [°C] | thermal shift delta Tm [2] [°C] | thermal shift delta Tm [3] [°C] | thermal shift delta Tm [4] [°C] | thermal shift delta Tm [5] [°C] | thermal shift delta Tm [6] [°C] | thermal shift delta Tm [7] [°C] | thermal shift delta Tm [8] [°C] | thermal shift delta Tm [9] [°C] | thermal shift delta Tm [10] [°C] | thermal shift delta Tm [11] [°C] | thermal shift delta Tm [12] [°C] | thermal shift delta Tm [13] [°C] | thermal shift delta Tm [14] [°C] | thermal shift delta Tm [15] [°C] | thermal shift delta Tm [16] [°C] | thermal shift delta Tm [17] [°C] | thermal shift delta Tm [18] [°C] | thermal shift delta Tm [19] [°C] | thermal shift delta Tm [20] [°C] |
| --- | --- | --- | --- | --- | --- | --- | --- | --- | --- | --- | --- | --- | --- | --- | --- | --- | --- | --- | --- | --- |
| COc1cc2ncnc(Nc3ccc(F)c(Cl)c3)c2cc1NC(=O)/C=C/CN1CCCCC1 | 1.07 | 1.4 | 1.7 | 0.04 | 0.18 | 1.27 | -0.71 | 0.7 | 0.66 | 0.74 | 2.23 | 2.36 | 1.39 | 0.37 | 1.76 | 0.52 | 1.55 | 1.7 | 0.41 | 1.92 |
| CC(C)NC(=O)COc1cccc(-c2nc(Nc3ccc4[nH]ncc4c3)c3ccccc3n2)c1 | 0.42 | 0.09 | 0.99 | 0.46 | 1.95 | 1.23 | -0.3 | 0.33 | -0.24 | 1.34 | 1.14 | 12.3 | 0.68 | 0.55 | 0.91 | 0.76 | 1.23 | 1.03 | 2.71 | 1.76 |
| Cc1nc(-c2cn3c(n2)-c2ccc(-c4cnn(C(C)(C)C(N)=O)c4)cc2OCC3)n(C(C)C)n1 [Taselisib (GDC 0032)] | 2.11 | -0.1 | 0.24 | 0.32 | -0.05 | 0.03 | -0.05 | 0.45 | 0.03 | 0.13 | 0.43 | 0.33 | 0.46 | 0.16 | 0.07 | 0.23 | 0.07 | 0.84 | 0.27 | 0.09 |
| CCN1/C(=C/C(C)=O)Sc2ccc(OC)cc21 | 0.21 | 0.62 | 0.24 | 0.6 | 1.92 | 1.17 | -0.62 | 0.54 | 0.02 | -0.01 | 1.85 | 1.16 | 0.54 | 0.05 | 0.66 | 0.38 | 0.47 | 0.41 | 0.43 | 0.27 |
| C=CC(=O)N1CC[C@@H](Oc2nc(Nc3ccc(N4CCC(N5CCN(C)CC5)CC4)cc3)c(C(N)=O)nc2CC)C1 [Naquotinib(ASP8273)] | 5.21 | 1.59 | 4.44 | -0.4 | 4.17 | 2.68 | 1.51 | 3.38 | -0.03 | 2.34 | 0.96 | 9.41 | 0.02 | 0.22 | 1.05 | 5.67 | -0.78 | 4.36 | 8.5 | 0.57 |
| CC#CC(=O)N1CCC[C@H]1c1nc(-c2ccc(C(=O)Nc3ccccn3)cc2)c2c(N)nccn12 [Acalabrutinib (ACP-196)] | 0.74 | 0.55 | 0.53 | 0.19 | 0.36 | 0.47 | 0.15 | 0.22 | -0.06 | -0.21 | 0.82 | 0.94 | 1.14 | 0.05 | 0.39 | 0.4 | 0.04 | 0.89 | 0.57 | 0.74 |
| O=C1NC(=O)/C(=C/c2ccc3nccc(-c4ccncc4)c3c2)S1 | 1.21 | 0.63 | 0.95 | 0.37 | 0.98 | 0.96 | 1.76 | 0.2 | 0.08 | 0.79 | 0.39 | 0.51 | 0.74 | -0.17 | 0.62 | 0.07 | 0.58 | 0.62 | 3.14 | 0.7 |
| C[C@H](CN(C)C)Oc1nc(Nc2cc3cccc(Cl)c3cn2)cnc1C#N | 0.28 | 1.3 | 0.44 | 0.1 | 0.9 | 1.95 | 0.03 | 4.18 | 0.08 | 1.79 | 0.95 | 1.48 | 1.39 | 0.39 | 0.6 | 0.34 | 0.31 | 1.68 | 2.95 | 2.26 |
| Cc1cc(O)c(-c2ccc([C@@H](C)CN)cc2)c2c1[nH]c(=O)c1sccc12 [OTS514 hydrochloride] | 0.18 | 0.75 | 1.18 | 0.58 | 5.36 | 1.5 | 0.36 | 1.38 | -0.1 | 1.82 | -0.04 | 2.08 | 1.5 | 0.46 | 0.86 | 0.57 | 0.41 | 1.3 | 4.21 | 1.52 |
| O=C(Nc1nccs1)C(c1cc(F)ccc1O)N1Cc2ccccc2C1=O (stereo not given) | 0.29 | 0.35 | 0.25 | -0.01 | 0.4 | 0.48 | -0.23 | -0.1 | -0.02 | -0.31 | 0.29 | 1.19 | 0.64 | -0.09 | 1.06 | 0.42 | 0.12 | 0.39 | 0.47 | 0.37 |
| NC(=O)c1cnc(N[C@@H]2CCCC[C@@H]2N)nc1Nc1cccc(-n2nccn2)c1 | 0.52 | 0.79 | -0.04 | -0.14 | 3.33 | 1.47 | 0.85 | 0.37 | 1.02 | 5.03 | 2.55 | 0.94 | 1.04 | 0.28 | 0.99 | 2.19 | -0.28 | 4.36 | 2.99 | 1.5 |
